Screening data as filed in PubChem BioAssay.
Mtb FBA inh – Mtb FBA enzyme inhibitors, primary screen, biochemical, fluorescence, strain H37Rv; Fructose-bisphosphate aldolase (Mycobacterium tuberculosis (strain ATCC 25618 / H37Rv)), …; purified M. tuberculosis FBA, fluorescence read-out; inhibition, % at 1 µM; hit rate 2.3% among 360,000; AID 588726, 2011;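 further: 0% = vehicle and 100% = reference inhibitor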
Vc quorum ag – inducers of Vibrio cholerae quorum light production without autoinducers, primary screen, BH1578 luxS cqsA deficient, single point. V. cholerae BH1578 lux reporter, luminescence, 6 h. activation, % at 18.7 µM. hit rate 0.16% among 350,000. AID 588436, 2011; in the data active means activation mostly above about 9.7%, no sharp cut-off
RecA splice inh – Mtb RecA intein splicing inhibitors, primary screen, biochemical, fluorescence, HTS; inhibition, % (concentration not given with the values); cell-free RecA intein splicing; Protein RecA (Mycobacterium tuberculosis (strain ATCC 25618 / H37Rv)), P9WHJ3; hit rate 0.75% among 290,000; in the data active means inhibition above about 30%;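 further: 0% = vehicle wells and 100% = reference inhibitor control wells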
Target sequence (P9WHJ3 whole entry, looked up, canonical isoform): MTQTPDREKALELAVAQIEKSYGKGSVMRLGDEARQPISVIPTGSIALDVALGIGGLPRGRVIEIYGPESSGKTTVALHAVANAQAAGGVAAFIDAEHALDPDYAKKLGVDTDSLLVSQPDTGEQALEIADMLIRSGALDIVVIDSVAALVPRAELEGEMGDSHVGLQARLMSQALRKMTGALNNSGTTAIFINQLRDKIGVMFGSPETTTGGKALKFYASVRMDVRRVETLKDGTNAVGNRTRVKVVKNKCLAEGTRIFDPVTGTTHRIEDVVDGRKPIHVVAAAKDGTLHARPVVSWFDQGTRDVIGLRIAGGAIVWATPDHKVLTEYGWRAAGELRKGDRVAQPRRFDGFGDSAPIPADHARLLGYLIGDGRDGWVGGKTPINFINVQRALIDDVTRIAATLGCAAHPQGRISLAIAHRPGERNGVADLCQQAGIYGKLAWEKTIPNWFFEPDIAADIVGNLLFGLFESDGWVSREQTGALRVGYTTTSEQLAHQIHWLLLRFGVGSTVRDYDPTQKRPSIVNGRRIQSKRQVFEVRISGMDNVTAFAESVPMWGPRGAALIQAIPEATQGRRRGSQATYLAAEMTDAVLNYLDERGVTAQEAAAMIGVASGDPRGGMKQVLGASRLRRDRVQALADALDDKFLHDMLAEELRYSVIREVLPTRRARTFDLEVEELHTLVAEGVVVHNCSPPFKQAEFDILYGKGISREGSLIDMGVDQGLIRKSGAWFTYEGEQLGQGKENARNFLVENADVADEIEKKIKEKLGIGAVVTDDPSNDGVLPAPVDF
Rv3671c inh – Rv3671c serine protease inhibitors, primary screen, biochemical, fluorescence polarization, M. tuberculosis H37Rv | hit rate 0.048% among 320,000 | P9WHR9 | inhibition, % at 5.96 µM; in the data active means inhibition above about 38%;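 further: extracellular domain of Rv3671c used as enzyme; 0% = enzyme with DMSO and 100% = no enzyme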
Mtb UGM inh – M. tuberculosis UGM enzyme inhibitors, primary screen, biochemical, fluorescence polarization, single point; purified UGM, fluorescence polarization probe displacement; UDP-galactopyranose mutase (Mycobacterium tuberculosis (strain ATCC 25618 / H37Rv)), …; hit rate 0.06% among 320,000; inhibition, % at 10 µM; in the data active means inhibition above about 10%, passing the limit was not always enough
GDH-TPI counter-1 – GDH-TPI coupling enzyme inhibitors, primary screen, artefact control for M. tuberculosis FBA inhibitor project, biochemical, absorbance, full deck. GDH-TPI coupled enzyme counterscreen, NADH absorbance. inhibition, % at 4.8 µM. hit rate 1.2% among 360,000; in the data active means inhibition above about 30%;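 further: 0% = DMSO wells and 100% = wells lacking the enzyme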
Mtb FBA inh conf – M. tuberculosis aldolase blockers, biochemical, fluorescence, strain H37Rv, confirmation. shares compounds with Mtb FBA inh. purified M. tuberculosis FBA, fluorescence read-out. inhibition, % at 1 µM. hit rate 78% among 5,600. AID 651616, 2012;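 further: 0% = vehicle wells and 100% = reference inhibitor wells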
GDH-TPI counter-2 – GDH-TPI coupling enzyme inhibitors, artefact control for M. tuberculosis FBA inhibitor project, biochemical, fluorescence, high throughput; shares compounds with Mtb FBA inh; GDH-TPI coupled enzyme counterscreen; hit rate 81% among 5,600; AID 652141, 2013; inhibition, % at 1 µM; in the data active means inhibition above about 10%
* hit, by the source's call; i = inactive; x = not tested or not shown; + = active, no number. A selection: hits, their analogues and other compounds. The true share with any hit is near 4.1%. Unless noted, no stated cut-off is given here; in the data, active means inhibition above about 27%; inactive means the rest.

SMILES | Mtb FBA inh | Vc quorum ag | RecA splice inh | Rv3671c inh | Mtb UGM inh | GDH-TPI counter-1 | Mtb FBA inh conf | GDH-TPI counter-2
Cc1cc(=O)oc2c(C)c(OCC(=O)N3C[C@H]4C[C@@H](C3)c3cccc(=O)n3C4)ccc12 | 4 | 0 | -4 | 2 | 0 | 5 | x | x
Cn1c(-c2ccc(C=O)s2)nc2c3ccccc3c3ccccc3c21 | 53* | i | -17 | -6 | 2 | 24 | 37* | 37*
O=C(CSc1cn[nH]n1)Nc1ccc(O)c(C(=O)O)c1 | 31* | 0 | 0 | 2 | 4 | -7 | 2 | 2
CCN(CC)C(=O)c1ccc2c(=O)n(Cc3ccc4c(c3)OCO4)c(=S)[nH]c2c1 | 3 | 0 | 0 | -17 | 2 | 7 | x | x
CCCCNS(=O)(=O)c1cc2c3c(c1)CCN3C(=O)CC2 | -1 | -3 | -5 | -8 | 3 | 0 | x | x
COC(=O)C1CCN(C(=O)COC(=O)c2cc(-c3ccccc3)nc3ccc(OC)cc23)CC1 | 83* | 0 | x | -27 | 1 | 22 | 58* | 51*
CN(CCOc1ccc(Cl)cc1)C(=O)c1cccc(S(=O)(=O)N2CCN(Cc3ccccc3)CC2)c1 | 0 | i | x | x | x | 0 | x | x
COc1cc2cc(CN(CCO)S(=O)(=O)c3ccccc3)c(=O)[nH]c2cc1OC | 38* | 0 | -1 | 1 | -2 | 38* | 88* | 71*
CNC(=O)c1cccn(Cc2ccc(C(F)(F)F)cc2)c1=O | 29* | -1 | -2 | -7 | 1 | 5 | 68* | 43*
Cc1cccn2c(=O)c3cc(C(=O)NC4CCCCC4C)n(C)c3nc12 (stereo unspecified) | 13 | 0 | -13 | 5 | 2 | 0 | x | x
O=C(CSc1nc(=O)n(CCCN2CCOCC2)c2c1CCCC2)Nc1ccc(Cl)cc1 | 0 | i | 2 | 1 | 1 | 2 | x | x
CC[C@@H]1C(c2cccc(Cl)c2)=NN(c2ccc(Br)cc2)[C@H]1C(=O)N1CCOC1=O | 55* | i | x | x | x | 15 | 60* | 43*
O=C(COc1ccc2oc(-c3ccccc3)cc(=O)c2c1)NCc1ccco1 | 30* | 0 | -3 | -5 | 2 | 6 | 90* | 69*
CCOc1ccc(S(=O)(=O)NCCC(=O)N2CC(C)CC(C)C2)cc1 (stereo unspecified) | 4 | i | -4 | 0 | 2 | 5 | x | x
Cc1ccccc1-c1nc(NC(C)C)nc2ccsc12 | 64* | -1 | x | x | x | 22 | + | +
c1ccc(C2CC(c3cccs3)=NN2c2ccccc2)cc1 (stereo unspecified) | 87* | i | -7 | 5 | -1 | 7 | 171* | 119*
c1ccc2c(c1)[nH]c1c(N3CCN(C4CCCCC4)CC3)ncnc12 | 33* | 0 | 1 | -10 | 2 | 7 | 40* | 22*
O=C(NCCN1CCOCC1)c1cc(-c2ccccc2Cl)nc2ccccc12 | -1 | i | -2 | -13 | -1 | 6 | x | x
CCN(C(=S)Nc1cccc2ccccc12)c1ccccc1 | 30* | -1 | x | x | x | 13 | 58* | 43*
CCCc1cc(=O)oc2cc(C)cc(OC(C)C(=O)NCC3CCC(C(=O)O)CC3)c12 (stereo unspecified) | 69* | 0 | x | -6 | -1 | -5 | 70* | 46*
C#C[C@]1(O)CC[C@H]2[C@@H]3[C@H](C)CC4=C(CCC(=O)C4)[C@H]3CC[C@@]21C | x | x | 3 | 3 | 2 | x | x | x
O=c1[nH]c(=O)c2cc3ccccc3nc2[nH]1 | 75* | 1 | x | x | x | 15 | 47* | 45*
COC(=O)c1cc2c(=O)c3ccccc3oc2nc1/C=C/N(C)C | 32* | -1 | -7 | x | -5 | 3 | 98* | 64*
O=C(COc1ccc2c(c1)oc(=O)c1ccccc12)NCCCN1CCOCC1 | 98* | -1 | 2 | -3 | -3 | 5 | 93* | 78*
